This note sets out measurements from PubChem BioAssay (EPA / NIEHS).

Records with an inconclusive call do not appear. The source made the active and inactive calls. The calls were made as follows, unless noted: active = hit-call score of the fitted dose curve at least 0.9, where 1 is the maximum; inactive = score below 0.9.

The target in assay [1] is human Vitamin D Receptor (VDR), VDR (gene 7421) (UniProt P11473). Nature of the assay: ATG_VDR_TRANS: Attagene TRANS-FACTORIAL HepG2 Assay for human Vitamin D Receptor (VDR) (AID 2283022; active = hit-call score of the fitted dose curve at least 0.9, where 1 is the maximum). The essentials: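 Steps: transfect HepG2 with GAL4-UAS-driven reporter constructs; dose compounds 24 h; isolate RNA, reverse-transcribe, PCR-amplify with 6-FAM-labelled primer extension and HpaI digestion; quantify fragments by capillary electrophoresis relative to DMSO.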

A short description of assay [2]: BSK_3C_SRB: Viability Assessment in the BioMAP Diversity Plus: 3C Assay (AID 2283023).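 Also: fitted both ways against DMSO so a hit may be signal rise or drop.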 Particulars: primary human endothelial cells (HUVEC). The essentials:
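Absorbance at 560 nm of sulforhodamine B-stained (0.1%) total protein served as a cytotoxicity readout in human umbilical vein endothelial cells, 24 h after chemical treatment. Signal was fitted bidirectionally relative to DMSO.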

Read-out in assay [3]: Matrix Metallopeptidase 1 (MMP1), MMP1 (gene 4312)
Nature of the assay: BSK_BE3C_MMP1: BioMAP Diversity Plus: BE3C Assay for Matrix Metallopeptidase 1 (MMP1) Biomarker Activity (AID 2283024). Conditions: primary human bronchial epithelial cells; actives raise or lower the signal. In short, it runs like this:
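ELISA measurement of MMP-1 after 24 h compound exposure of primary human bronchial epithelial cells. Changes in either direction fitted relative to DMSO; parallel SRB staining checked overt cytotoxicity.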

Assay [4] is described as follows: BSK_3C_Vis: BioMAP Diversity Plus: 3C Assay for Morphology Visualization (AID 2283025).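 Also: fitted both ways so gain or loss versus DMSO counts.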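 As to AC50: light microscopy image of cell morphology used as background control.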 Conditions: primary human endothelial cells (HUVEC). In short, it runs like this: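 Light-microscopy visualization of HUVEC cultures at 24 h post-treatment, with DMSO as baseline for bidirectional fitting.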
Read-out in assay [5]: Pselectin, SELP (gene 6403)
Nature of the assay: BSK_4H_Pselectin: BioMAP Diversity Plus: 4H Assay for Pselectin Biomarker Activity (AID 2283026). Particulars: primary human endothelial cells (HUVEC); actives raise or lower the signal. The essentials: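 ELISA of surface P-selectin on HUVEC, 24 h after dosing, with parallel SRB staining (0.1% after 10% TCA fixation, 560 nm) for overt cytotoxicity. Activity fitted in both directions relative to DMSO.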

A short description of assay [6]: BSK_4H_SRB: Viability Assessment in the BioMAP Diversity Plus: 4H Assay (AID 2283027).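 Also: cells exposed to compound for 24 h before staining.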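 As to AC50: curves fitted both ways versus DMSO so AC50 may be loss or gain.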 Particulars: primary human endothelial cells (HUVEC). The essentials: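 Cytotoxicity readout: sulforhodamine B (0.1%) staining of total protein after 10% TCA fixation, measured at 560 nm in human umbilical vein endothelium at 24 h. DMSO set the baseline; fitting was bidirectional.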

Assay [7] is described as follows: BSK_BE3C_SRB: Viability Assessment in the BioMAP Diversity Plus: BE3C Assay (AID 2283028). Particulars: primary human bronchial epithelial cells. In short, it runs like this: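 Cells (human bronchial epithelial, primary) are treated with chemicals, and after 24 h the parallel cultures are fixed in 10% TCA. These are then stained with 0.1% SRB and read at 560 nm. Gain or loss of signal is fitted relative to DMSO.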

Read-out in assay [8]: Thrombomodulin, THBD (gene 7056)
Briefly: BSK_3C_Thrombomodulin: BioMAP Diversity Plus: 3C Assay for Thrombomodulin Biomarker Activity (AID 2283029). Conditions: primary human endothelial cells (HUVEC); actives raise or lower the signal. In short, it runs like this:
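ELISA measurement of thrombomodulin on HUVEC surface 24 h after chemical dosing; activity fitted in both directions relative to DMSO vehicle.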

Read-out in assay [9]: Urokinase-type plasminogen activator receptor (uPAR), PLAUR (gene 5329)
Briefly: BSK_4H_uPAR: BioMAP Diversity Plus: 4H Assay for Urokinase-type plasminogen activator receptor (uPAR) Biomarker Activity (AID 2283030). Particulars: primary human endothelial cells (HUVEC); actives raise or lower the signal. The essentials: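 Cell-surface uPAR ELISA signal, measured 24 h after dosing human umbilical vein endothelial cells, was analyzed with bidirectional fitting relative to DMSO. Parallel SRB staining of total protein tracked overt cytotoxicity.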

Read-out in assay [10]: Vascular endothelial growth factor receptor 2 (Homo sapiens) (UniProt P35968)
Nature of the assay: BSK_4H_VEGFRII: BioMAP Diversity Plus: 4H Assay for Vascular endothelial growth factor receptor 2 (VEGFR2) Biomarker Activity (AID 2283031). Conditions: primary human endothelial cells (HUVEC); actives raise or lower the signal. The essentials:
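ELISA read-out of VEGFRII in primary human umbilical vein endothelium, taken 24 h after chemical treatment. Responses are expressed relative to DMSO, with bidirectional fitting.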

Read-out in assay [11]: Human Leukocyte Antigen - DR isotype (HLADR), HLA-DRA (gene 3122)
Nature of the assay: BSK_BE3C_HLADR: BioMAP Diversity Plus: BE3C Assay for Human Leukocyte Antigen - DR isotype (HLADR) Biomarker Activity (AID 2283032). Particulars: primary human bronchial epithelial cells; actives raise or lower the signal. The essentials:
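Cell-surface HLA-DR ELISA readout at 24 h after dosing in the BE3C primary human lung bronchial epithelial system; gain or loss of signal against DMSO, with parallel sulforhodamine B staining of total protein for overt cytotoxicity.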

Read-out in assay [12]: Vascular cell adhesion molecule 1 (VCAM1), VCAM1 (gene 7412)
Nature of the assay: BSK_4H_VCAM1: BioMAP Diversity Plus: 4H Assay for Vascular cell adhesion molecule 1 (VCAM1) Biomarker Activity (AID 2283033).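 As to outcome: cell-surface VCAM-1 protein measured by ELISA.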 Particulars: primary human endothelial cells (HUVEC); actives raise or lower the signal. The essentials:
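VCAM-1 ELISA read 24 h after chemical dosing of HUVEC in the BioMAP 4H system, with gain or loss of signal fitted relative to DMSO. Parallel SRB staining (560 nm) checked overt cytotoxicity.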

Read-out in assay [13]: Interferon-gamma inducible Protein 10 (IP10), CXCL10 (gene 3627)
Nature of the assay: BSK_BE3C_IP10: BioMAP Diversity Plus: BE3C Assay for Interferon-gamma inducible Protein 10 (IP10) Biomarker Activity (AID 2283034). Particulars: primary human bronchial epithelial cells; actives raise or lower the signal. The essentials:
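IP-10 quantified by ELISA in human primary bronchial epithelial cell cultures at 24 hours post-dosing. Gain or loss of signal fitted relative to DMSO; parallel SRB staining assessed overt cytotoxicity.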

Read-out in assay [14]: Monokine induced gamma interferon (MIG), CXCL9 (gene 4283)
Nature of the assay: BSK_BE3C_MIG: BioMAP Diversity Plus: BE3C Assay for Monokine induced gamma interferon (MIG) Biomarker Activity (AID 2283035). Conditions: primary human bronchial epithelial cells; actives raise or lower the signal. The essentials: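 hu bronchial epithelial 1° cells, 24 h cpd; MIG by ELISA; bidirectional fit, DMSO = baseline.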

Read-out in assay [15]: Transforming growth factor beta 1 (TGFb1), TGFB1 (gene 7040)
Nature of the assay: BSK_BE3C_TGFb1: BioMAP Diversity Plus: BE3C Assay for Transforming growth factor beta 1 (TGFb1) Biomarker Activity (AID 2283036;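 also: TGF-b1 protein level measured by ELISA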). Particulars: primary human bronchial epithelial cells; actives raise or lower the signal. The essentials:
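ELISA readout of TGF-b1 from human lung bronchial epithelial primary cells, taken 24 h post-treatment. Gain or loss of signal fitted relative to DMSO baseline, with parallel SRB staining for overt cytotoxicity.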

Read-out in assay [16]: Plasminogen activator inhibitor-1 (PAI1), SERPINE1 (gene 5054)
Briefly: BSK_BE3C_PAI1: BioMAP Diversity Plus: BE3C Assay for Plasminogen activator inhibitor-1 (PAI1) Biomarker Activity (AID 2283037). Particulars: primary human bronchial epithelial cells; actives raise or lower the signal. The essentials: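 PAI-1 was measured by ELISA in human primary bronchial epithelial cultures 24 h after chemical dosing, with cytotoxicity checked by SRB total-protein staining in parallel cultures. Activity was fitted in both directions relative to DMSO.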

Read-out in assay [17]: urokinase plasminogen activator (uPA), PLAU (gene 5328)
Briefly: BSK_BE3C_uPA: BioMAP Diversity Plus: BE3C Assay for urokinase plasminogen activator (uPA) Biomarker Activity (AID 2283038).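 Also: uPA protein level quantified by ELISA in cell cultures; uPA read one day after compound addition.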 Particulars: primary human bronchial epithelial cells; actives raise or lower the signal. In short, it runs like this:
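Bronchial epithelial cells (human, primary); chemical 24 h; uPA by ELISA; bidirectional fit vs DMSO. SRB (0.1%, after 10% TCA fixation, 560 nm) in parallel cultures for cytotoxicity.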

Read-out in assay [18]: Interleukin-6 (IL6), IL6 (gene 3569)
Briefly: BSK_CASM3C_IL6: BioMAP Diversity Plus: CASM3C Assay for Interleukin-6 (IL6) Biomarker Activity for (AID 2283040). Particulars: primary human coronary artery smooth muscle cells; actives raise or lower the signal.

Read-out in assay [19]: Urokinase-type plasminogen activator receptor (uPAR), PLAUR (gene 5329)
Briefly: BSK_BE3C_uPAR: BioMAP Diversity Plus: BE3C Assay for Urokinase-type plasminogen activator receptor (uPAR) Biomarker Activity (AID 2283039).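 Also: cells exposed to compound for one day before measurement.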 Particulars: primary human bronchial epithelial cells; actives raise or lower the signal. The essentials: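 uPAR levels were measured by ELISA after 24 h compound treatment of primary human bronchial epithelial cells, fitted in both directions relative to DMSO. Parallel SRB staining served as the cytotoxicity read-out.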

Read-out in assay [20]: Tissue plasminogen activator (tPA), PLAT (gene 5327)
Nature of the assay: BSK_BE3C_tPA: BioMAP Diversity Plus: BE3C Assay for Tissue plasminogen activator (tPA) Biomarker Activity (AID 2283041).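 Also: tPA level quantified by ELISA one day after compound addition.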 Conditions: primary human bronchial epithelial cells; actives raise or lower the signal. In short, it runs like this: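 tPA measured by ELISA 24 h after dosing human primary bronchial epithelial cells (BE3C system). Changes in either direction were fitted against DMSO. Parallel cultures were stained with SRB to flag overt cytotoxicity.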

human Vitamin D Receptor (VDR), VDR (gene 7421), sequence (P11473 whole entry, looked up, the tested form may be a part): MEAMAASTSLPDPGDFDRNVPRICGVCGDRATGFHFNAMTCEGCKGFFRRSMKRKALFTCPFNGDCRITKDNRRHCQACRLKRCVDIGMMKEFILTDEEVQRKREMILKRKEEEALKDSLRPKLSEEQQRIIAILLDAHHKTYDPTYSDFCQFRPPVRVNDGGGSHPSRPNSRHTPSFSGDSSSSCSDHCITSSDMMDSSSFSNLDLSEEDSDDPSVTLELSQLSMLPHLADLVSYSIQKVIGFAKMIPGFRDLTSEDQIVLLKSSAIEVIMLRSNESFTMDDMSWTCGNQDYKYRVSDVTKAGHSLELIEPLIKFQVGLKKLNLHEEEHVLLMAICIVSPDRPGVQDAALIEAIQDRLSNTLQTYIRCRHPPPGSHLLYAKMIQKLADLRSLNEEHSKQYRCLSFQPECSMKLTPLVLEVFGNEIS

For the compound `O=c1c(-c2ccc(O)cc2)coc2cc(O)cc(O)c12`, the outcome in assay [1], in assay [7], in assay [8], in assay [10], in assay [11] and in assay [13] was inactive. For the same compound, the outcome in [14], in [15], in assay [16] and in assay [17] was inactive. Besides, the AC50 in assay [2] is 25.8 µM (active); in [3] it was 15.3 µM (active); in assay [4], 39 µM (active); in assay [5], 17.1 µM (active); in assay [6], 14.7 µM (active); in assay [9], 14.1 µM (active). The figures for the AC50 in [12] and in assay [18] were 20 µM (active) and 11.1 µM (active), respectively.
In the case of `CC(C)(O)c1ccc(CNC(=O)c2cccnc2Oc2ccc3nonc3c2)cc1`, the result in assay [1], in [2], in [3], in [4], in [5] and in assay [6] was inactive. Moreover, the outcome in assay [7], in [8], in assay [9], in assay [10], in assay [12] and in assay [13] was inactive. Besides, the result in assay [14], in assay [15], in assay [16] and in assay [17] was inactive. Also, the concentration at half-maximal activity (AC50) in assay [18] was 20 µM (active).
As for `CC1=CC(=O)/C(=C(/C)O)C(=O)O1`, the compound was classed as inactive in assay [1], in assay [2], in assay [3], in assay [4], in [5] and in [6]. Moreover, the result in [7], in [8], in assay [9], in assay [10], in [12] and in assay [13] was inactive. The result in assay [14], in [15], in assay [16], in [17], in [19] and in assay [18] was inactive.
As to `CCN(Cc1cccc(S(=O)(=O)O)c1)c1ccc(C(=C2C=CC(=[N+](CC)Cc3cccc(S(=O)(=O)O)c3)C=C2)c2ccccc2S(=O)(=O)[O-])cc1`, the result in assay [1], in [2], in assay [3], in assay [4], in assay [5] and in assay [6] was inactive. Further, the result in [7], in assay [8], in [9], in assay [10], in assay [11] and in assay [12] was inactive. The outcome in assay [13], in [14], in assay [15], in assay [16], in assay [17] and in assay [19] was inactive. Besides, the outcome in assay [18] and in [20] was inactive.
As for `Cc1occc1C(=O)Nc1ccc(C(=O)N2CCC(F)(F)/C(=C\C(=O)N3CCC(N4CCCCC4)CC3)c3ccccc32)cc1`, the compound was called inactive in assay [1], in assay [3], in [4], in [5], in [6] and in assay [7]. The outcome in [8], in [9], in [10], in assay [11], in assay [13] and in assay [14] was inactive. For the same compound, the result in assay [16], in [17], in assay [19] and in assay [18] was inactive. Also, the AC50 in assay [2] is 11.5 µM (active); in assay [12], 9.44 µM (active).
Take `CCCCCCCCCC(=O)O`: the call in [1], in assay [2], in assay [3], in [4], in assay [5] and in [6] was inactive. The result in assay [7], in assay [8], in assay [9], in assay [10], in assay [11] and in assay [12] was inactive. For the same compound, the outcome in assay [13], in assay [14], in [15], in assay [16], in assay [17] and in assay [18] was inactive.

For orientation: AC50 means the midpoint of the concentration-response curve, whichever way the signal moves.
